{"source": "PubChem BioAssay AID1347145", "about": "(National Center for Advancing Translational Sciences (NCATS), 2019)", "note": "Inconclusive results are not listed. Active and inactive are the calls of the source. Calls come from the whole dose curve; as a rule, active = well fitted inhibition curve with a large enough effect; inconclusive = small, poorly fitted or top-dose-only effect; inactive = no such curve, though single readings can be large or run the other way.", "data": [{"target": "N-terminal Xaa-Pro-Lys N-methyltransferase 1 (Homo sapiens) (UniProt Q9BV86)", "sequence (Q9BV86 whole entry, looked up)": "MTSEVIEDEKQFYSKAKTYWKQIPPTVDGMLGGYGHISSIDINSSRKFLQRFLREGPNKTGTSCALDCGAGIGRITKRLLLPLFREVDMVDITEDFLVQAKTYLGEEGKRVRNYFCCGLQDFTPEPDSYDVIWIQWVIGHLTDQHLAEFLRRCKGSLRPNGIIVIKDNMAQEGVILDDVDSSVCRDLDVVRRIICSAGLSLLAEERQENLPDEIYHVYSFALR", "assay": "qHTS Assay for Inhibitors of N-terminal methyltransferase 1 (NTMT1): MTaseGlo Assay Confirmatory Screen, Round 1", "details": "Recombinant NTMT1, MTase-Glo SAH luminescence; series mostly up to 57.1 µM", "from_the_text": "Assay Submitter (PI): Rong Huang Ph.D, Purdue University, West Lafayette, IN 47907 The N-terminal methytransferase 1 is the first methyltransferase that methylates protein alpha-N-amines and plays an important role in regulating cell mitosis, chromatin interactions and DNA repair. It is observed to be over-expressed in various cancer patient tissues like malignant melanoma and colorectal cancer tissues. Knockdown of NTMT1 in cancer cells causes cell mitotic defects and enhances sensitivity to DNA damaging chemotherapeutics. […] These critical cellular processes in which NTMT1 is implicated, coupled with emerging links to cellular dysfunction, strengthen the inference that NTMT1 is a compelling novel anticancer target. Progress have been made in understanding the molecular properties of NTMT1 and the biological consequences of protein alpha-N-terminal methylation, but there are no specific small molecule probes available for NTMT1 to fully characterize its MTase activity. To address this unmet need, a panel of assay is created and established to enable quantitative high-throughput screening (qHTS) for novel, potent, and selective small molecule NTMT1 inhibitors. Two orthogonal qHTS that use different reagents (ThioGlo vs. MTaseGlo) are developed for primary robotic screening against the NCATS chemical library of more than 400,000 small molecules. Identified inhibitors are reacquired, validated, and further characterized. MTaseGlo Assay is a luminescence screen that measure the activity of methyltransferases based on the reaction product S-adenosyl homocysteine (SAH). The substrate SAM is converted to SAH upon enzyme activation. MTase-Glo reagent and detection solution convert SAH to ATP and measure the light from the luciferase reaction. […] Early Translation Branch (ETB) National Center for Advancing Translational Sciences (NCATS) National Institute of Health (NIH)\nMaterials: NTMT1 enzyme, substrate SPKRIA, control peptide RCC1-6 is provided by the Huang laboratory. MTaseGlo Assay: In brief, 3 µL of enzyme mixture (final concentrations of 125 nM and 100 µM for NTMT1 and SAM, respectively) into all wells of a 1,536-well solid-bottom white plate (Greiner Bio One, Monroe, NC). 23 nL of DMSO or Ac-RCC1-10 (final concentration range 234 nM to 143 microM) was transferred via Wako Pin-tool (Wako Automation, Richmond, VA) and incubated (RT) for ~15 minutes. Next, 1 µL of substrate (final concentration 1 µM) or buffer was dispensed, and the reaction proceeded for 30 minutes (RT, protected from light) followed by a 1 microL addition of [5X] MTase-Glo Reagent(R). Samples were incubated (RT, protected from light) for 30 minutes to allow for SAH to be converted to ADP, followed by a 5 microL addition of [1X] MTase-Glo Detection Solution(R) to allow for ADP to be converted to ATP, which was then detected with a luciferase reaction. Samples were centrifuged for 15 seconds at 1,000 RPM's, followed by a RT incubation for 30 minutes. Plates were then read using Luminescence optics on a ViewLux detector. Data were normalized to no-enzyme (0% activity) and no-inhibitor (DMSO; 100%) controls, and the resulting percent inhibition data were fitted to a 4-parameter Hill equation using Graphpad Prism.", "values": [{"smiles": "COc1cc2nc(N3CCCN(C)CC3)nc(N(C)C3CCN(C)CC3)c2cc1OC", "outcome": "inactive"}, {"smiles": "Nc1ncnc2c1ncn2[C@@H]1O[C@H](COP(=O)(O)OP(=O)(O)OP(=O)(O)O)[C@H]2OC3(O[C@H]21)C([N+](=O)[O-])=CC(=[N+]([O-])[O-])C=C3[N+](=O)[O-]", "note": "(stereo partly drawn)", "outcome": "inactive"}, {"smiles": "Nc1ncnc2c1ncn2[C@@H]1O[C@@H]2COP(O)(=S)O[C@H]2[C@H]1O", "note": "(stereo partly drawn)", "outcome": "inactive"}, {"smiles": "CCN(CC)c1ncnc2c1ncn2[C@@H]1O[C@H](COP(=O)(O)OP(=O)(O)C(Br)(Br)P(=O)(O)O)[C@@H](O)[C@H]1O", "outcome": "inactive"}, {"smiles": "Nc1ncnc2c1ncn2[C@@H]1O[C@@H]2CO[P@](=O)(S)O[C@H]2[C@H]1O", "outcome": "inactive"}, {"smiles": "Nc1ncnc2c1ncn2[C@@H]1O[C@H](COP(=O)(O)CP(=O)(O)O)[C@@H](O)[C@H]1O", "outcome": "inactive"}, {"smiles": "CCNC(=O)[C@H]1O[C@@H](n2cnc3c(N)ncnc32)[C@H](O)C1O", "note": "(stereo partly drawn)", "outcome": "inactive"}, {"smiles": "Nc1ncnc2c1nc(Sc1ccc(Cl)cc1)n2[C@@H]1O[C@@H]2COP(O)(=S)O[C@H]2[C@H]1O", "note": "(stereo partly drawn)", "outcome": "inactive"}]}]}
